TrxR1 substrate: qHTS Assay for Substrates of Mammalian Selenoprotein Thioredoxin Reductase 1 (TrxR1): qHTS. Potency, µM (titrated, usually from 114 µM), for inactives: at the top dose activity change, negative = substrate turnover. AID 588456, 2011. actives 0.01% (n = 390,000). purified TrxR1 substrate turnover, NADPH consumption readout. Thioredoxin reductase 1, cytoplasmic (Rattus norvegicus), O89049; also: potency is read from the fitted curve at half-maximal effect; nearly all actives have a fitted effect of over 50% in size
Target sequence (O89049 whole entry, looked up): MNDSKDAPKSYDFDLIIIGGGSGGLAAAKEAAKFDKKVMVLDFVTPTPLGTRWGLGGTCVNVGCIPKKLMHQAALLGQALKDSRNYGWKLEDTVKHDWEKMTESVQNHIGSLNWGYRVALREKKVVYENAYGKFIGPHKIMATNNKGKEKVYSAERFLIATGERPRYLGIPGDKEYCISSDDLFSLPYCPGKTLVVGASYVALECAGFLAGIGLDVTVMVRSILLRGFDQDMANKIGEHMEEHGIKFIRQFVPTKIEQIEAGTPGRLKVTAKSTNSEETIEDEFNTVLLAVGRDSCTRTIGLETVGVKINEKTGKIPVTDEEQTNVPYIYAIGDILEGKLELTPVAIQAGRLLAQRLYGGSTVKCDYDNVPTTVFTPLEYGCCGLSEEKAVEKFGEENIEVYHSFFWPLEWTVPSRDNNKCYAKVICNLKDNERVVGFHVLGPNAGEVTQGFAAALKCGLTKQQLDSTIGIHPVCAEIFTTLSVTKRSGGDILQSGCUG
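Rat TrxR1, dispensed at 90 nM, was prereduced with 400 uM NADPH (final) for 5 min at ~22 deg C, then incubated with compound 15 min before 400 uM selenite. A first-read NADPH fluorescence drop versus no-compound background flagged substrates.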
TrxR1 inh: qHTS Assay for Inhibitors of Mammalian Selenoprotein Thioredoxin Reductase 1 (TrxR1): qHTS; Potency, µM (doses to about 114 µM), inactives show at the highest dose activity change, negative = inhibition, most hits filed as inhibitors; Thioredoxin reductase 1, cytoplasmic (Rattus norvegicus), O89049; recombinant rTrxR1, NADPH fluorescence consumption, selenite substrate; actives 1% (n = 390,000); also: potency is read from the fitted curve at half-maximal effect; nearly all actives have a fitted effect of over 65% in size
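Rat TrxR1 (90 nM in the dispensed reagent) was pre-reduced with 400 uM NADPH for 5 min at room temperature, then incubated with compound for 15 min. After 400 uM selenite was added, NADPH fluorescence (Ex 340/Em 450 nm) was followed for 8 min.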
Coupling enz: qHTS Assay for Inhibitors of Fructose-1,6-bisphosphate Aldolase from Giardia Lamblia: Coupling assay counterscreen | coupling enzyme system counterscreen, AmpLite Red fluorescence | activity change, negative = inhibition, % at 58.2 µM, hits read low | actives 0.67% (n = 290,000) | AID 2472, 2010; in the data active = activity change below about -30%
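Activity here indicates interference with the coupling reaction, not aldolase inhibition. Compounds at 57.5 uM final met coupling enzymes for 10 min at RT; substrate and AmpLite Red detection followed, with a 525/598 nm fluorescence read after 20 min.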
RORgamma inh: qHTS for inhibitors of ROR gamma transcriptional activity; Nuclear receptor ROR-gamma (Mus musculus), P51450; Potency, µM (top dose mostly 53.6 µM), for inactives: at the highest dose activity change, negative = inhibition, actives largely listed as inhibitors; AID 2551, 2010; actives 5.4% (n = 310,000); Drosophila S2 Gal4-RORgamma UAS-luciferase reporter, 20 h; also: potency is read from the fitted curve at half-maximal effect; nearly all actives have a fitted effect of over 60% in size
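Read-out: Photinus luciferase luminescence; inhibitors lower reporter signal. Insect Schneider cells with Gal4-ROR gamma fusion under metallothionein promoter, UAS reporter; 700 uM final copper sulfate induction, 20 hr, ambient temperature.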
GALK inh: qHTS Assay for Inhibitors of Human Galactokinase (GALK) | Potency, µM (top dose mostly 57.5 µM), without a hit: top-dose activity change, negative = inhibition, most hits filed as inhibitors | AID 1868, 2009 | Purified GALK, Kinase-Glo residual ATP luminescence | actives 0.007% (n = 270,000); also: potency is read from the fitted curve at half-maximal effect
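Quantitative HTS: GALK 5 nM, ATP 35 uM, galactose 100 uM, 1 h room temperature, then luciferase-based ATP detection.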
Gal4-VP16 FLuc: VP16 counterscreen qHTS for inhibitors of ROR gamma transcriptional activity; actives 3.5% (n = 310,000); Potency, µM (highest dose often 53.6 µM), for the others: at the highest dose activity, negative = inhibition, actives largely listed as inhibitors; Drosophila S2 Gal4-VP16 UAS-luciferase, luminescence, 20 h;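 also: Gal4-VP16 expression switched on by copper sulfate through the metallothionein promoter; potency is read from the fitted curve at half-maximal effect; nearly all actives have a fitted effect of over 50% in size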
The depositor's hits bear a star; ? = inconclusive; / = no result shown; [ ] = remark or other dose. Rows were chosen to be rich in hits. Some 5.9% of all compounds tested hit in one or more screens of this group. Unless noted, calls follow the shape of the dose curve; as a rule, active = well fitted curve in the direction sought with a large enough effect; inconclusive = small, poorly fitted or top-dose-only effect, or another doubt; inactive = no such curve, though single readings can be large; an effect the other way counts as inactive or inconclusive. % is scaled to controls: 0 for no effect and ±100 for the full control effect.

SMILES	TrxR1 substrate	TrxR1 inh	Coupling enz	RORgamma inh	GALK inh	Gal4-VP16 FLuc
CS(=O)(=O)c1cccc(NC(=O)c2ccc(Cl)c(Cl)c2)c1	2%[57.1 µM]	6%[57.1 µM]	-3	-13%	2%	?
CCOC(=O)C1CCCN(C(=O)Cn2cccc2C(=O)c2ccccc2)C1 (stereo unspecified)	-1%	4%	2	-4%	-1%	5%
COc1ccccc1/C=N/NC(=S)NCc1ccco1	-6%	16%[57.1 µM]	0	2µM*	0%	11µM*
CCOC(=O)N1CCC(NC(=O)c2c(C)nn(-c3ccc(C)cc3)c2-n2cccc2)CC1	-15%	-27%	/	/	/	/
CCN(CC)CCNC(=S)NC(=O)c1cn(-c2ccccc2)nc1-c1ccc(OC)cc1	-5%	3%	0	7.1µM*	6%	13µM*
CC(c1ccc(F)cc1)n1c(-c2cccs2)n[nH]c1=S (stereo unspecified)	2%[57.1 µM]	-22%[57.1 µM]	-1	2.8µM*	-6%	10µM*
COc1ccc(-c2cn3c(C)c(C(=O)N4CCCc5ccccc54)sc3n2)cc1	5%[57.1 µM]	16%[57.1 µM]	/	/	/	/
COc1ccc(-c2cc(-c3ccc(OC)cc3)[nH]n2)cc1	-2%	7%	3	1.3µM*	2%	2µM*
CCN(CC)c1ccc(/C=N/NC(=O)c2ccoc2C)cc1	20%	4%	-11	20µM*	6%	?
CCOC(=O)Cn1c(=O)oc2cc(S(=O)(=O)NCCCc3ccccc3)ccc21	5%	24%	-5	?	0%	13µM*
O=C(NC(NNc1ccc([N+](=O)[O-])cc1)(C(F)(F)F)C(F)(F)F)c1ccc(F)cc1	-25%	28µM*	0	?	1%	?
O=[N+]([O-])c1ccc(C=NNc2ccccc2)cc1	-16%	-21%	/	/	/	/
CCc1nnc(NC(=O)c2ccc(S(=O)(=O)N(CC)Cc3ccccc3)cc2)o1	6%[57.1 µM]	-6%	17	0.1µM*	-2%	0.11µM*
CCCCSc1cc(C)nc(N)n1	2%	12%	2	23%	-1%	23%
CC(C)c1ccc(OCC(=O)NNC(=S)NC(=O)C2CC2)cc1	8%	-10%[57.1 µM]	/	?	-1%	?
O=C(NCC(=O)N1CCc2ccccc2C1)c1ccc(Cl)cc1Cl	6%	5%	0	-1%	-1%	6%
CCCCN(Cc1ccco1)C(=O)Cn1ncc2c(=O)oc3ccc(C)cc3c21	0%[57.1 µM]	4%[57.1 µM]	4	1.4µM*	3%	-3%
Cc1ccc(C(=O)c2coc3c2C(=O)C(=O)c2ccccc2-3)cc1	-3%	8%	-79*	?	1%	?
O=C(CCCCn1c(=O)c2ccccc2n(Cc2ccc(F)cc2)c1=O)NCc1ccco1	6%[57.1 µM]	-6%	3	27%	-3%	5%
O=C(Nc1ccc(NC(=O)C2CC2)cc1)c1ccco1	2%[57.1 µM]	14%[57.1 µM]	1	-30%	10%	-12%
CCOC(=O)c1cnc(-n2nc(C)cc2C)nc1Nc1ccccc1OC	/	/	-3	1.3µM*	-1%	2.2µM*
CC1CCN(S(=O)(=O)N2CCC(C(=O)O)CC2)CC1	-6%	-8%	6	-10%[10 µM]	0%	-3%
COc1ccc(C(=O)NNC(=S)NC(=O)c2cc(-c3ccccc3)nc3ccccc23)cc1	8%[57.1 µM]	-22%	15	10µM*	5%	?
CCOc1ccc(NC(=S)NCCCN2CCN(c3ccc(OC)cc3)CC2)cc1	1%	-8%	2	5µM*	12%	?
O=C(NC(=S)N1CCCc2ccccc21)c1ccccc1	8%[57.1 µM]	-7%[57.1 µM]	-5	-31%	-2%	2%
SMILES	TrxR1 substrate	TrxR1 inh	Coupling enz	RORgamma inh	GALK inh	Gal4-VP16 FLuc
O=C(O)CSc1c2c(nc3cc(C(=O)N4CCOCC4)ccc13)CCCC2	8%	5%	-6	5%	-6%	-11%
O=C(Cc1cccs1)NNC(=S)NC(=O)c1ccccc1	3%	?	-2	7.9µM*	2%	10µM*
C=CC1=C2C=C(C3CC3)N(Cc3ccc4c(c3)OCO4)C=C2C(=O)C(C)(OC(=O)c2ccco2)C1=O (stereo unspecified)	/	/	-6	/	/	/
CCC(=O)Nc1cccc(OCc2cc(=O)n3cc(C)ccc3n2)c1	-1%[57.1 µM]	10%[57.1 µM]	/	/	/	/
Cc1ccc(NC(=O)C(c2ccccc2)N2Cc3ccccc3C2=O)cc1Cl (stereo unspecified)	-9%	-1%	/	/	/	/
Cc1cccc(-n2ncc3c(N(C)C4CCCCC4)ncnc32)c1	11%	45%	2	?	1%	0.89µM*
Cc1ccc(-c2noc(-c3ccccc3NC(=O)c3ccccc3)n2)cc1	4%	19%	/	/	/	/
CC1CCCN(C2(O)C(=O)Nc3ccc([N+](=O)[O-])cc32)C1 (stereo unspecified)	-12%	2%	0	-10%	-2%	-19%
COc1ccc(NC(=O)c2cc(C3CC3)nc3c2c(C)nn3-c2ccccc2)cc1	8%	-10%	/	/	/	/
Cc1cccnc1NC(=O)c1ccc(C(=O)c2ccccc2)cc1	-1%	7%	/	/	/	/
COc1ccc(NC(=S)NCC2CCCO2)c(OC)c1 (stereo unspecified)	13%[57.1 µM]	-15%	-2	-39%	-1%	1%
CC(=C/c1ccccc1)/C=N/n1c(C)n[nH]c1=S	0%	-15%	-1	8.9µM*	7%	6.3µM*
Oc1c(CN2CCN(c3ccccn3)CC2)cc(Cl)c2cccnc12	-7%[57.1 µM]	15%[57.1 µM]	-8	0.45µM*	2%	?
CC(C)c1nc2ccccn2c1NC1CCCCC1	11%[57.1 µM]	24%[57.1 µM]	-2	5µM*	-3%	?
